The nature of test [1]: Cell Viability - Mesenchymal (AID 546).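 Note: cells exposed to compound for 40 hours before reading; 0% = DMSO only and -100% = 100 µM tamoxifen.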 Put shortly: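 Human kidney mesenchymal cells from normal renal glomeruli, 1000 cells/well, rested 5 hr at 37 °C, then treated 40 hr at 37 °C in complete medium. Cellular ATP read by CellTiter-Glo luminescence; AC50 from Hill-equation fits.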
The nature of test [2]: Cellular Toxicity (caspase-3) HepG2 (AID 654).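 Note: cells exposed to compound for 16 hours before reading; 0% = DMSO alone and 100% = caspase signal from 100 µM tamoxifen.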 Put shortly: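 qHTS, HepG2, 1500 cells/well, complete medium; cpd 16 h 37 °C; Caspase-Glo 3/7, 20 min RT; lum. Norm: DMSO vs 100 uM tamoxifen; AC50 Hill fit.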
Test [3] is described as follows: Cellular Toxicity (caspase-3) Jurkat (AID 655).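 Note: cells exposed to compound for 16 h at 37 °C before reading.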 Note: potency is the fitted concentration of half-maximal effect. Put shortly: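 Jurkat cells (5000/well) in complete medium were treated with compounds for 16 hr at 37 °C, then Caspase-Glo 3/7 luminescence was read after 20 min at room temperature. Data normalized to DMSO (basal) and 100 uM tamoxifen (100%); AC50 from Hill fit.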
Test [4] can be described thus: Cellular Toxicity (caspase-3) HUV-EC-C (AID 656).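 Note: 0% = DMSO basal and 100% = 100 µM tamoxifen.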 Put shortly:
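HUV-EC-C endothelial cells, 1000/well, were pre-incubated 5 hr at 37°C, then exposed to compounds for 16 hr at 37°C. Caspase-Glo 3/7 luminescence was read after 20 min at room temperature. AC50 came from Hill fits, normalized to DMSO and 100 uM tamoxifen.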

A short description of test [5]: Cellular Toxicity (caspase-3) SHSY5Y (AID 657). Put shortly: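 SH-SY5Y human neuroblastoma cells (1500/well) were treated with compounds for 16 h at 37 °C, then Caspase-Glo 3/7 luminescence was read after 1 h at room temperature. Data normalized to DMSO and 10 uM staurosporine; AC50 from Hill fits.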
The nature of test [6]: Cellular Toxicity (caspase-3) BJ (AID 658).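 For caspase-3 activation: 0% = DMSO basal and 100% = 10 µM staurosporine.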 Note: potency is the fitted concentration of half-maximal effect. The conditions noted are these: Potency: caspase-3 activation. Put shortly: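 BJ human foreskin fibroblasts, 1000 cells/well, treated 16 hours at 37 °C in complete medium; caspase 3/7 activity by Caspase-Glo luminescence after 1 hr at room temperature. Normalized to DMSO and 10 uM staurosporine; AC50 from Hill fits.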
The nature of test [7]: Cellular Toxicity (caspase-3) MRC-5 (AID 659).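 For caspase-3 activation: 0% = DMSO basal and 100% = 10 µM staurosporine.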 Note: potency is the fitted concentration of half-maximal effect. The conditions noted are these: Potency: caspase-3 activation. Put shortly:
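MRC-5 human normal lung fibroblasts, 1500 cells/well, treated 16 h at 37 °C in complete medium. Caspase 3/7 measured by Caspase-Glo luminescence after 1 h at room temperature. Normalized to DMSO and 10 uM staurosporine; AC50 from Hill fit.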

Test [8] in a line: Cellular Toxicity (caspase-3) Mesangial (AID 660).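 Note: combined caspase 3 and 7 activity read by Caspase-Glo luminescence.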 Put shortly:
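Concentration-response qHTS: compound-induced rise in caspase 3/7 luminescence in human mesangial cells after 16 h, normalized to DMSO and 100 uM tamoxifen controls.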

Test [9] can be described thus: Cellular Toxicity (caspase-3) SK-N-SH (AID 661).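 For caspase-3 activation: 0% = DMSO basal and 100% = 10 µM staurosporine.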 Note: potency is the fitted concentration of half-maximal effect. The conditions noted are these: SK-N-SH caspase-3 activation, qHTS; caspase-3 activation: at 91.7 µM (top of the series), DMSO as zero, staurosporine as full. Put shortly:
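Caspase 3/7 activation is measured as a luminescence increase from aminoluciferin released by substrate cleavage in SK-N-SH cells after 16 hr compound treatment; values are AC50 from concentration-response curves.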
In general terms: qHTS replaces the single test concentration by a dilution series.

Test [10] is described as follows: Cellular Toxicity (caspase-3) H-4-II-E (AID 663).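 Note: cells exposed to compound for 16 hr before readout; 0% = DMSO basal and 100% = 100 µM tamoxifen.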 Put shortly:
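Rat hepatoma H-4-II-E cells (1500/well) plated 5 hr, then exposed to compound titrations for 16 hr at 37 °C. Caspase-Glo 3/7 luminescence read after 20 min at RT; data normalized to DMSO and 100 uM tamoxifen, AC50 from Hill fits.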

The nature of test [11]: Cellular Toxicity (caspase-3) Hek293 (AID 664).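 Note: cells exposed to compound for 16 h at 37 °C before readout.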 Put shortly:
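Activation of caspase-3/7 is measured as increased luminescence from cleaved peptide-aminoluciferin substrate in HEK293 cells treated 16 hours at 37 °C. AC50 values come from Hill-equation fits of concentration-response data.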

Test [12] can be described thus: Cellular Toxicity (caspase-3) N2a (AID 665).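 Note: compound exposure lasted 16 h at 37 °C before readout.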 Put shortly:
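Plated mouse neuroblastoma N2a cells received titrated compounds for 16 h in complete medium. Caspase activity was then detected with a peptide-aminoluciferin luminescent reagent.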

The nature of test [13]: Cellular Toxicity (caspase-3) NIH 3T3 (AID 666).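 Note: caspase signal read after 16 h compound exposure; 0% = DMSO basal and 100% = 100 µM tamoxifen stimulation.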 Put shortly:
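Concentration-response qHTS in NIH 3T3 mouse fibroblasts scores caspase-3/7 activation as rising luminescence after 16 hr compound exposure. Signals are scaled between DMSO-only and 100 uM tamoxifen.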

A short description of test [14]: Cellular Toxicity (caspase-3) Renal Proximal Tubule (AID 667).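 Note: cells exposed to compound for 16 hours at 37 °C before detection; 0% = DMSO basal and 100% = 10 µM staurosporine.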 The conditions noted are these: renal proximal tubule cells; at 91.7 µM (top of the series) unless noted. Put shortly: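 Primary rat proximal tubule cells, 1000/well, 5 h plating at 37 °C, then compound 16 h at 37 °C. Caspase-Glo 3/7 reagent, 1 h RT, luminescence. Normalized to DMSO (basal) and 10 uM staurosporine (100%); Hill-fit AC50.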

The target in test [15] is Cytochrome P450 3A4 (Homo sapiens) (UniProt P08684). In words: qHTS Assay for Inhibitors and Substrates of Cytochrome P450 3A4 (AID 884). Note: % is set by controls: 0 for no effect and ±100 for the full control effect; nearly all actives have a fitted effect of over 50% in size. Put shortly: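 20 nM human CYP3A4 with 25 uM Luciferin-PPXE (at KM) in 200 mM KPO4, preincubated 10 min with compound; NADPH regeneration started a 60 min RT reaction. Luciferin detected by luminescence, normalized to 57 uM ketoconazole as full inhibition.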
Sequence of Cytochrome P450 3A4 (Homo sapiens) (P08684 whole entry, looked up): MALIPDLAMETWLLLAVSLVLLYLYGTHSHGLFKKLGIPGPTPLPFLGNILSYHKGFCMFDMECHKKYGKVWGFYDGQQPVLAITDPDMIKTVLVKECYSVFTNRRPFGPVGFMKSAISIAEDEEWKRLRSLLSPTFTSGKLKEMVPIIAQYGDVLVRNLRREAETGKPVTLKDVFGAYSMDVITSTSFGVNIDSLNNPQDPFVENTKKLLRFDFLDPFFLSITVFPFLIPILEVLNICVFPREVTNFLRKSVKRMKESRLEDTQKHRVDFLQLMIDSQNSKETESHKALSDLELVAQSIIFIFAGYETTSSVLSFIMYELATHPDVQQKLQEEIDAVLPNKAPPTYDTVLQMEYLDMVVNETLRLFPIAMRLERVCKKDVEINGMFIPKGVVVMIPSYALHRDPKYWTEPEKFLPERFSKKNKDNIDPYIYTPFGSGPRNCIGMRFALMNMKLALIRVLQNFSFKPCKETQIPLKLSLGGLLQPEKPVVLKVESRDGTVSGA

In test [16] the target is 3',5'-cyclic-AMP phosphodiesterase 4B (Homo sapiens) (UniProt Q07343). In words: qHTS Assay for Inhibitors of PDE-IV (AID 607; active = well fitted activation curve with a large enough effect in the main read-out, with a control signal flat, not every such curve was filed as active; note: % of control where 0% means no effect). Put shortly:
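Cell-based read-out of cAMP via a modified cyclic nucleotide-gated channel and membrane potential dye (535/590 nm) in HEK293 cells expressing PDE4 endogenously. Compounds tested up to 22.9 uM final; 100 uM RO 20-1724 reference.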

Test [17] has as its target Guanine nucleotide-binding protein G(i) subunit alpha-1 (Homo sapiens) (UniProt P63096). In words: qHTS Assay for Inhibitors of RGS12 GoLoco Motif Activity (Green Fluorophore) (AID 879).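 Note: 0% = labeled peptide with Gαi1 and full inhibition = labeled peptide alone without protein; negative values mean loss of peptide binding seen as reduced polarization.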 Put shortly: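 Fluorescence polarization assay: 50 nM Gαi1 with 10 nM FITC-labeled RGS12 GoLoco peptide in 10 mM Tris pH 7.5, 150 mM NaCl, 0.1 mM GDP, 0.05% NP40, 10 min at room temperature with compound.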

For test [18], the target named is Cytochrome P450 3A4 (Homo sapiens) (UniProt P08684). In words: qHTS Assay for Activators of Cytochrome P450 3A4 (AID 885). Note: nearly all actives have a fitted effect of over 65% in size. Put shortly:
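Signal was normalized against complete inhibition by 57 uM ketoconazole. The reaction used 20nM CYP3A4 with 25uM Luciferin-PPXE, 10-min compound preincubation and a 60-min NADPH-supported step at RT.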

“And” between values parts separate entries of the source, which are not always exact repeats. Identical values can stand only once. Values without a mark were called inactive. Records with an inconclusive call do not appear. The source made the active and inactive calls. Unless noted, calls come from the whole dose curve; as a rule, active = well fitted curve in the direction sought with a large enough effect; inconclusive = small, poorly fitted or top-dose-only effect, or another doubt; inactive = no such curve, though single readings can be large; an effect the other way counts as inactive or inconclusive.

Sequence of 3',5'-cyclic-AMP phosphodiesterase 4B (Homo sapiens) (Q07343 whole entry, looked up): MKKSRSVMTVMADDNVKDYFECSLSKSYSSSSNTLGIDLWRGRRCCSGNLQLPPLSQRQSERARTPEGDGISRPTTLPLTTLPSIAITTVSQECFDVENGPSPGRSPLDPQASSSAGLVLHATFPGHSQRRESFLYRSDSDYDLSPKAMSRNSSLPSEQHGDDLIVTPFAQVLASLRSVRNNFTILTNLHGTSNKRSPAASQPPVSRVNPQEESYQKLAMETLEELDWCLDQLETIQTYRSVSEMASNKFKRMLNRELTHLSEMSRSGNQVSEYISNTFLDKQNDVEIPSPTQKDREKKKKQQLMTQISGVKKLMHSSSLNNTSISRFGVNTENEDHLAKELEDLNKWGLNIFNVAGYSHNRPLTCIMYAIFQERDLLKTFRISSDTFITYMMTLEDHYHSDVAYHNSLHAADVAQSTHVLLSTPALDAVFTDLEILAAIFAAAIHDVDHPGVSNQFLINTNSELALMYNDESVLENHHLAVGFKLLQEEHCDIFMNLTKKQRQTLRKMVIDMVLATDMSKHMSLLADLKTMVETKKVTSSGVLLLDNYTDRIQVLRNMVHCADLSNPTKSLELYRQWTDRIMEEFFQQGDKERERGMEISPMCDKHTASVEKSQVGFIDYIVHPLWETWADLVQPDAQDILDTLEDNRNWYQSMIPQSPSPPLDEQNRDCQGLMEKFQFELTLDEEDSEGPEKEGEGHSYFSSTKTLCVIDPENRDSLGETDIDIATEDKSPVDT
Sequence of Guanine nucleotide-binding protein G(i) subunit alpha-1 (Homo sapiens) (P63096 whole entry, looked up): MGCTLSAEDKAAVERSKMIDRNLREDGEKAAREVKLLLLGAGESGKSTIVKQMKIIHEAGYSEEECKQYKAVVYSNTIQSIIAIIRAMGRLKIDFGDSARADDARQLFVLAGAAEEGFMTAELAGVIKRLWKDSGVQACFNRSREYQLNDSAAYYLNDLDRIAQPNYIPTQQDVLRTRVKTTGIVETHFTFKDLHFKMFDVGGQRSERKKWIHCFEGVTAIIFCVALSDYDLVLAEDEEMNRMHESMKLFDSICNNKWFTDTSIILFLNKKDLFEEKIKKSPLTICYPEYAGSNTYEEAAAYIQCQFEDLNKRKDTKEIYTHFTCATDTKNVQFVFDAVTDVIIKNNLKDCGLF

As to `ClC(Cl)(Cl)Cl`, the Potency entry in test [1], in [3], in test [6], in [7], in test [9] and in test [13] was “inactive” throughout. For the same compound, the Potency entry in [15] is “inactive”. For the same compound, the call in test [2], in test [4], in test [5], in [8], in test [10] and in [11] was inactive. Further, the compound was called inactive in test [12]. Also, the caspase-3 activation in test [14] was 5.92% and -10.1%.
Turning to `ClC=C(Cl)Cl`, the Potency entry in [1], in test [3], in [6], in [7], in test [9] and in [13] was “inactive” in each case. The Potency result in test [15] was “inactive”. The compound was called inactive in test [2], in test [4], in [5], in [8], in [10] and in [11]. Besides, the compound was classed as inactive in test [12]. For the same compound, the caspase-3 activation in test [14] is -7.81% [at 91.7 µM, primary cells freshly taken from rat, solvent-only wells 0%, staurosporine 100%].
For `NNC(N)=O`, the Potency result in test [1], in test [16], in test [3], in test [6], in test [7] and in [9] was “inactive” each time. The Potency entry in [13], in [17] and in [15] was “inactive” each time. Moreover, the result in test [2], in test [4], in test [5], in test [8], in test [10] and in [11] was inactive. Also, in test [12], the outcome was inactive. In addition, the caspase-3 activation in test [14] was 4.27%.
For `[O]=[Cr](=[O])([OH])[O][Cr](=[O])(=[O])[OH]`, the Potency entry in [1] and in test [15] was “inactive” throughout. Also, the outcome in [2], in test [8], in test [10], in [11] and in test [12] was inactive. Further, the Potency is 31.6 µM (active) in [3]; 15.8 µM (active) in [6]; 20 µM (active) and 25.1 µM (active) in [7]; 20 µM (active) in test [9]. The caspase-3 activation was 80.2% (active) in test [9] and 101% (active) in test [14].
As to `NC(N)=NOCC[C@H](N)C(=O)O`, the Potency result in test [16] and in test [17] was “inactive” in each case.
With `CC(C)CCON=O`, the Potency result in test [1], in test [3], in test [6], in [7], in test [9] and in test [13] was “inactive” each time. Further, in test [15], the Potency result was “inactive”. The call in test [2], in test [4], in test [5], in test [8], in test [10] and in test [11] was inactive. Further, the compound was called inactive in test [12]. In addition, the caspase-3 activation in test [14] was -0.158%.
On to `O=Cc1ccco1`, for which the Potency result in test [1], in [3], in [6], in test [7], in test [9] and in test [13] was “inactive” in each case. Further, the Potency result in test [15] was “inactive”. Also, the result in [2], in test [4], in test [5], in [8], in test [10] and in test [11] was inactive. For the same compound, the compound was called inactive in [12]. The caspase-3 activation in test [14] is -8.6% [at 91.7 µM, primary cells freshly taken from rat, solvent-only wells 0%, staurosporine 100%].
Take `C=CCN=C=S`: the Potency entry in test [1], in test [3], in [6], in test [7], in [9] and in test [13] was “inactive” each time. Moreover, the compound was called inactive in test [2], in test [4], in [5], in test [8], in test [10] and in test [11]. The compound was classed as inactive in test [12] and in test [18]. Moreover, in test [14], the caspase-3 activation is -1.14% [at 91.7 µM, primary cells freshly taken from rat, solvent-only wells 0%, staurosporine 100%].
With `Clc1ccccc1Cl`, the Potency result in test [1], in test [3], in test [6], in test [7], in test [9] and in test [13] was “inactive” each time. The Potency entry in test [15] is “inactive”. For the same compound, the compound was called inactive in [2], in [4], in [5], in test [8], in [10] and in [11]. For the same compound, the outcome in test [12] was inactive. Also, in test [14], the caspase-3 activation is 5.14% [at 91.7 µM, primary cells freshly taken from rat, solvent-only wells 0%, staurosporine 100%].
Turning to `ClCC1CO1` (configuration not stated), the Potency result in [1], in test [3], in test [6], in [7], in [9] and in test [13] was “inactive” in each case. In addition, the Potency result in test [15] was “inactive”. Also, the call in test [2], in test [4], in test [5], in test [8], in test [10] and in test [11] was inactive. Besides, the compound was called inactive in [12]. Also, the caspase-3 activation in [14] is 0.815% [at 91.7 µM, primary cells freshly taken from rat, solvent-only wells 0%, staurosporine 100%].
Regarding `O=[N+]([O-])c1ccccc1`, the Potency entry in [1], in test [3], in [6], in test [7], in test [9] and in test [13] was “inactive” each time. Besides, the Potency result in [15] was “inactive”. The result in test [2], in [4], in test [5], in test [8], in [10] and in test [11] was inactive. For the same compound, the result in test [12] was inactive. Also, the caspase-3 activation in test [14] was 0.615%.
